From PubChem BioAssay (NCI) come the findings set out here.

Holding throughout (test): NCI-60 one-dose screen, 48 h (100 = growth as untreated, 0 = no growth, -100 = all killed)
What all share (settings): 10 µM unless noted

Experiment [1] relates to NCI-H23 lung.
The test system of experiment [2] is NCI-H226 lung.
For experiment [3], the system named is NCI-H322M lung.
Experiment [4] relates to HOP-62 NSCLC.
The subject of experiment [5] is NCI-H460 lung.
Experiment [6] deals with HOP-92 NSCLC.
Experiment [7] relates to NCI-H522 lung.
Experiment [8] deals with A549/ATCC NSCLC.
The subject of experiment [9] is 786-0 renal.
Experiment [10] deals with COLO 205 colon.
Experiment [11] concerns DU-145 prostate.
In experiment [12] the test system is K-562 leukemia.
For experiment [13], the system named is MALME-3M melanoma.
For experiment [14], the system named is MDA-MB-231 breast.
The subject of experiment [15] is RXF 393 renal.
In experiment [16] the test system is SF-268 CNS.
For experiment [17], the system named is SF-295 CNS.
Experiment [18] has as its system SF-539 CNS.
The test system of experiment [19] is UACC-257 melanoma.
The test system of experiment [20] is M14 melanoma.

The panel holds about 83,000 compounds, 20% with a hit somewhere; the sample as a whole holds those more often.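 48-hour exposure, single concentration, 96-well plates; percent growth endpoint where 0 means no net growth. Active: below 10.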 A number with no mark means an inactive call. Activity calls are given as the source filed them.

`Cc1cc(N(CCCl)CCCl)ccc1C=Nc1ccccc1-c1ccccc1`: the growth in experiment [1] was 60.8%; in experiment [2], -38.8% (active); in [3], 101%; in experiment [4] it was 54.6%; in experiment [5] it was 16.4%; in [6], 84.4%. Also, the growth in [7] was 99.5%; in [8], 59.6%; in experiment [9] it was 52.1%; in [10] it was 86.1%; in experiment [11], 61.2%; in experiment [12], 85%. The growth is 77.1% in experiment [13]; 94.4% in [14]; 45.5% in experiment [15]; 62.8% in experiment [16]; 27.2% in experiment [17]; 61.7% in experiment [18]. Besides, the growth was 55.3% in [19] and 75.8% in experiment [20].

With `C/C1=C/C(=O)O[C@@H]2C[C@@H](CC[C@H](C)/C=C\C=C\CC1)O[C@@](O)([C@@H]1CSC(=O)N1CO)C2`, the growth in experiment [1] was 13.9%; in [2], 46.1%; in experiment [3], 41.7%; in experiment [4], -25.7% (active); in [5], 26.9%; in [6] it was -82.5% (active). In addition, the growth was -52.3% (active) in experiment [7]; 20.3% in experiment [8]; 6.79% (active) in experiment [9]; -55.5% (active) in experiment [10]; 22.9% in experiment [11]; 22.2% in [12]. For the same compound, the growth in experiment [13] was 14%; in experiment [14], 13.7%; in experiment [15], -35.4% (active); in experiment [16], -37.7% (active); in experiment [17] it was 13.5%; in [18] it was -3.61% (active). For the same compound, the figures for the growth in experiment [19] and in experiment [20] were 13.9% and 34.5%, respectively.

Take `Cn1cccc1C1CC(=O)N(CCC[Se]C#N)C1=O` (stereo not given): the growth in [1] is -25.4% (active); in experiment [2], -46.1% (active); in experiment [3] it was 11.1%; in experiment [4], -75.7% (active); in experiment [5] it was -0.959% (active); in experiment [6] it was -40.8% (active). Further, the growth in experiment [7] is 23.5%; in experiment [8] it was -38.6% (active); in experiment [9], -73.2% (active); in [10] it was 70.1%; in experiment [11], -76% (active); in experiment [12] it was 16.2%. The growth is -30.1% (active) in experiment [13]; -45.3% (active) in experiment [14]; -48.7% (active) in experiment [15]; -31.8% (active) in experiment [16]; -58.2% (active) in [17]; -81.2% (active) in experiment [18]. Further, the growth is -70.6% (active) in experiment [19] and 4.09% (active) in experiment [20].

Take `CNC(=O)Oc1ccc(N(C)C)cc1C(C)C`: the growth is 103% in [1]; 92.6% in experiment [2]; 91.1% in experiment [3]; 99.5% in [4]; 107% in experiment [5]; 100% in experiment [6]. Further, the growth was 92.2% in experiment [7]; 94.9% in [8]; 102% in experiment [9]; 115% in [10]; 101% in experiment [11]; 129% in experiment [12]. Also, the growth in [13] was 72.1%; in experiment [14] it was 103%; in experiment [15], 73.8%; in experiment [16] it was 101%; in experiment [17], 118%; in experiment [18], 89.7%. The growth was 105% in [19] and 97.2% in experiment [20].

Take `Cc1cccc(N2CCN(C(C)C#N)CC2)c1` (stereo not given): the growth in [1] was 97.6%; in experiment [2], 96.6%; in experiment [3], 93.8%; in experiment [4], 107%; in experiment [5], 109%; in experiment [6], 91.4%. Further, the growth in experiment [7] is 88.9%; in [8], 107%; in experiment [9] it was 90.3%; in [10], 105%; in [11] it was 107%; in experiment [12], 98.4%. Also, the growth in experiment [13] is 102%; in [14], 104%; in experiment [15], 105%; in experiment [16] it was 103%; in experiment [17], 84.6%; in [18] it was 104%. The growth in experiment [19] was 97.9%; in experiment [20] it was 105%.

`Clc1cccc(N2COOC3(OOC2)C2CC4CC(C2)CC3C4)c1`: the growth is 49% in [1]; 96.2% in [2]; 99.6% in [3]; 73% in experiment [4]; 87.2% in [5]; -7.89% (active) in experiment [6]. Further, the growth was 2.67% (active) in experiment [7]; 76% in experiment [8]; 7.65% (active) in experiment [9]; 111% in [10]; 89.6% in experiment [11]; 66.2% in experiment [12]. The growth in experiment [13] was 73.5%; in experiment [14], 98.9%; in [15], 92.1%; in [16] it was 83.8%; in experiment [17], 86.1%; in experiment [18], 73.3%. Also, the growth was 98% in [19] and 93.8% in experiment [20].

As to `C[S+]1C=Cc2ccccc2C1c1ccc(Cl)cc1` (stereo not given), the growth in [1] is 83.7%; in [2] it was 85.1%; in experiment [3], 99.5%; in experiment [4], 126%; in experiment [5] it was 99.6%; in experiment [6], -54.5% (active). Besides, the growth in experiment [7] is 18.9%; in [8], 78.9%; in experiment [9] it was 111%; in [10] it was 114%; in [11] it was 99.8%; in experiment [12], 78.8%. For the same compound, the growth in experiment [13] is 103%; in [14], 103%; in experiment [15], 74.8%; in [16], 47.1%; in [17], 68%; in experiment [18] it was 104%. Besides, the results for the growth in [19] and in experiment [20] were 92.5% and 83.6%, respectively.
